An excerpt weighted towards active compounds, which were near 1.3% of everything screened.
Vif-A3G inh: Vif-A3G binding inhibition; HeLa A3G-eYFP + Vif (tagged APOBEC3G with the HIV-1 protein that degrades it), YFP fluorescence, overnight; Q9HC16; actives 0.076% (n = 410,000); Potency, µM (highest dose often 46.1 µM), for inactives: at the highest dose activity, negative = active, actives largely listed as inhibitors; AID 602310; further: potency means the concentration at half of the fitted maximal effect; on the % scale 0 is the no-effect control and ±100 the full control effect; nearly all actives have a fitted effect of over 60% in size
Target sequence (Q9HC16 whole entry, looked up): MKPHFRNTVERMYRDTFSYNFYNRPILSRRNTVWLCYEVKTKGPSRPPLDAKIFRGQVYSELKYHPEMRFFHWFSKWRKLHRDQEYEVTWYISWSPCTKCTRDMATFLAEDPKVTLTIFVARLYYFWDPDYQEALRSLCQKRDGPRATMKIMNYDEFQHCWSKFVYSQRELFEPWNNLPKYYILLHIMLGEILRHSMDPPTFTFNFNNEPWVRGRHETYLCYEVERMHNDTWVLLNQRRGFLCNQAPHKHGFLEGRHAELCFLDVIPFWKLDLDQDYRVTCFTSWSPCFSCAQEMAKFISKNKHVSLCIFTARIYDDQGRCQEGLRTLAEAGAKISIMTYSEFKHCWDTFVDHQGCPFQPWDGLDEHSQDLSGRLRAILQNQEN
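Read-out is eYFP fluorescence (Ex 488/Em 500-530) from Vif-expressing HeLa A3G-eYFP cells; more signal means A3G escaped Vif-mediated degradation. Cells plated overnight, compound pinned in, incubated overnight at 37 deg C.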
TRPML1 blocker: blocks the human TRPML1 channel; Q9GZU1; TRPML1-inducible cells, Ca2+ dye fluorescence, FDSS; stronger effect = lower value; inhibition of EC80 agonist-evoked calcium signal; activity change, negative = inhibition, % (test concentration not listed); actives 0.02% (n = 390,000); in the data active means activity change below about -50%; inconclusive means between about -30% and that limit;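 further: stimulus is agonist 54-4 at its EC80 concentration; on the % scale 0 is the no-effect control and ±100 the full control effect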
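TRPML1-DL cells, Tet-induced overnight (~16 h, 37 °C) at 1,500 cells/well, were loaded with Ca8 no-wash dye plus quencher for 45-90 min at room temperature. Compounds were pinned during FDSS kinetic reading; agonist 54-4 at EC80 (4 uM final) then added.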
ALOX12 inh: inhibitors of human 12S-lipoxygenase ALOX12; purified 12hLO, xylenol orange hydroperoxide absorbance; Potency, µM (top dose mostly 108 µM), without a hit: top-dose activity change, negative = inhibition, most hits filed as inhibitors; actives 1.1% (n = 580,000); further: potency means the concentration at half of the fitted maximal effect; on the % scale 0 is the no-effect control and ±100 the full control effect
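Purified human 12hLO (150 nM final) in 25 mM Hepes, 0.01% Triton X-100, pH 7.0 was preincubated 15 min at room temperature with compound. Then 40 uM arachidonic acid was added, 30 min. Hydroperoxide was read by Fe-XO absorbance ratio 573/405 nm.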
Glioma ERSR ind: inducers of ER stress response in human glioma cells. U87-MG GRP78 promoter luciferase reporter, 16 h. Potency, µM, for inactives: at the highest dose activation, actives largely listed as activators. actives 0.02% (n = 420,000); further: potency means the concentration at half of the fitted maximal effect; series mostly up to about 76 µM; % of control where 0% means no effect; nearly all actives have a fitted effect of over 35% in size
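Stably transfected U87-MG human glioma cells carrying a GRP78-based luminescent sensor were seeded at 1000 cells/well, pin-dosed with compounds and incubated 16 h. Luciferase reagent was then added, and end-point luminescence was read after 10 min at room temperature.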
TRPML1 ag: human mucolipin-1 channel agonism | TRPML1-expressing cells, Ca2+ dye fluorescence, FDSS | activation, % (concentration not given with the values) | actives 0.12% (n = 410,000) | AID 624414; in the data active means activation above about 50%; inconclusive means mostly about 30% to 49%; further: 0% is about no effect
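Agonist activity was taken from a 110 s kinetic Ca2+ dye read on the FDSS after pinning compounds onto TRPML1-DL cells. The cells were seeded at 1,500/well with Tet inducer, incubated about 16 h, then dye-loaded at room temperature.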
Vif-A3F inh: blocks the Vif interaction with APOBEC3F; HeLa A3F-eYFP + Vif (tagged APOBEC3F with the HIV-1 protein that degrades it), YFP fluorescence increase; Potency, µM (highest dose often 46.1 µM), for inactives: top-dose activity, negative = active; actives 0.2% (n = 390,000); AID 602313; further: potency means the concentration at half of the fitted maximal effect; % of control where 0% means no effect; nearly all actives have a fitted effect of over 65% in size
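Fluorescence increase (Ex 488/Em 500-530) after overnight compound treatment at 37 deg C flags inhibition of Vif-driven A3F-eYFP loss in stable HeLa A3F-eYFP/Vif cells seeded overnight beforehand.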
Numbers without * were called inactive; ? = inconclusive; . = no result shown; [ ] = dose if it differs, or a comment. Unless noted, the call rests on the fitted dose curve; in most records, active means well fitted curve in the direction sought with a large enough effect; inconclusive means small, poorly fitted or top-dose-only effect, or another doubt; inactive means no such curve, though single readings can be large; an effect the other way counts as inactive or inconclusive.

SMILES	Vif-A3G inh	TRPML1 blocker	ALOX12 inh	Glioma ERSR ind	TRPML1 ag	Vif-A3F inh
CN(C)c1ccc(C2C=C(c3ccc(Cl)cc3OC(F)F)Nc3ncnn32)cc1 (stereo not drawn)	8.9µM*	4	?	3%	21	.
Clc1cccc(N/N=C(/c2ccccc2)c2ccncc2)c1	.	.	40µM*	.	.	.
COc1ccccc1-c1cc(-c2ccc(=O)[nH]c2)c2cncn2c1	.	.	22µM*	.	.	.
C[C@H]1CN([C@@H](C)CO)C(=O)c2cc(C#CCC3CCCC3)cnc2O[C@@H]1CN(C)C(=O)CC1CC1	-2%	.	45µM*	-3%	.	-3%
OC[C@@H]1O[C@H](CNCc2cccc(Cl)c2)[C@H](N2CCOCC2)[C@@H]1O	.	.	3%[176 µM]	.	.	.
CCN1C(=O)C2CC3(CCN(Cc4cccc(OC(F)(F)F)c4)CC3)CN2C1=O (stereo not drawn)	.	.	-1%	.	.	.
COc1ccc(C=C(C#N)C(=O)c2ccccc2)cc1	.	.	8%	.	5	.
c1ccc(-c2nc(CSC3=NCCCN3)cs2)cc1	.	.	16µM*	.	.	.
COc1ccc(Cl)cc1NC(=O)CN(C)C(=O)c1ccc(N2CCCCC2)c([N+](=O)[O-])c1	-1%	-14	0%	-1%	61*	5%
CC/C(=N/Nc1ccc(Cl)cc1)c1cnnc(SC)n1	0%	19	?	0%	-1	-1%
O=C(Nc1nc(-c2c[nH]c3ccccc23)cs1)C1CCC1	.	.	50µM*	.	.	.
Cc1csc(NC(=O)CCC(=O)N(CC(=O)NC2CCCC2)Cc2ccccc2)n1	?	8	-4%	?	4	11µM*
Cc1ccc(C(=O)Nc2cccc3cnccc23)cc1S(=O)(=O)N1CCCCCC1	.	.	4%	.	.	.
COc1cc(C)ccc1OCc1nnc(SCC(=O)N2CCc3ccccc3C2)n1C	.	.	-21%	.	.	.
CSc1nsc(/C=C/Nc2ccc(C)cc2)c1C#N	13µM*	-16	2%	2%	0	?
CCc1ccc(Nc2n[n+](-c3ccccc3)c(-c3ccc(N(CC)CC)cc3)s2)cc1	?	-2	40µM*	-2%	11	?
CCCn1c(C)cc(-c2csc(N)n2)c1C	1%	14	35µM*	3%	0	-3%
C=CCc1cccc(CNc2nc3ccccc3n2C)c1O	2%	40	32µM*	7%	2	0%
O=C(Nc1cccc2cccnc12)c1cc(Cl)cc(Cl)c1	.	.	-16%	.	.	.
COc1cccc(CNC(=O)CC2CCN(C(=O)c3ccc4nc(-c5ccccc5)oc4c3)CC2)c1	.	.	24%	.	.	.
O=C(CSc1nnc(-c2cccnc2)n1C1CC1)c1cc2cc(Cl)ccc2o1	.	.	25µM*	.	.	.
O=C(/C=C/c1cccnc1)c1cccc(O)c1	?	-4	8.9µM*	-15%	0	9%
Clc1ccccc1/C=N/NC1=Nc2cccc3cccc1c23	?	18	-22%	-2%	3	5.6µM*
Cc1ccc(/C=C2\SC(=S)N(Cc3ccccc3)C2=O)o1	2%	9	45µM*	0%	0	-8%
O=C1c2ccccc2C(=O)c2c(/C=C/N3CCCCC3)ccnc21	?	7	-39%	-1%	0	22µM*
SMILES	Vif-A3G inh	TRPML1 blocker	ALOX12 inh	Glioma ERSR ind	TRPML1 ag	Vif-A3F inh
COCCN(Cc1cc2ccc(C)cc2[nH]c1=O)C(=O)c1cccc(OC)c1	.	.	14%	.	.	.
FC(F)(F)c1ccccc1CN1CCC(Cc2ccccc2)CC1	-5%	-5	0.71µM*	1%	-1	-4%
COC(=O)C1=C(C)N(c2cccc(C)c2)C(=S)NC1c1ccc(C)s1 (stereo not drawn)	.	.	35µM*	.	.	.
Cc1ccc(C(=O)N2CC(CO)C3(CCNCC3)C2)c(C)c1 (stereo not drawn)	.	.	39%	.	.	.
CN(CCC(O)c1ccccc1)c1nccc(-c2cccnc2)n1 (stereo not drawn)	.	.	22%	.	.	.
O=c1c2cn[nH]c2[nH]c(=S)n1-c1ccccc1	-9%	6	6.3µM*	-2%	0	1%
O=C(CCc1cccnc1)NCCc1ccccn1	.	.	0%	.	.	.
O=C(/C=C/c1cccc(O)c1)c1cccnc1	-17%	17	-10%	9%	1	-4%
CC(=O)c1ccc(NC(=O)N[C@H]2CO[C@H]3[C@@H]2OC[C@H]3OCC(N)=O)cc1	.	.	36%[176 µM]	.	.	.
CC(=O)Oc1ccccc1C(=O)Oc1ccc(F)cc1	.	.	-2%	.	.	.
Cc1ccc2cc(CN(Cc3nnnn3C3CCCCC3)CC3CCCO3)c(=O)[nH]c2c1 (stereo not drawn)	-3%	-16	?	-6%	0	-9%
O=C(Nc1cccc(N2CCCC2=O)c1)C1CCN(S(=O)(=O)c2cc(Cl)ccc2Cl)CC1	.	.	-21%	.	.	.
Fc1ccc2c(c1)C(c1ccc(N3CCOCC3)cc1)=NNC(c1cccs1)=N2	-13%	-9	.	0%	-1	-4%
O=S(=O)(Nc1c(S(=O)(=O)c2ccccc2)c2nc3ccccc3nc2n1C1CCCCC1)c1ccccc1	-14%	-3	40µM*	0%	4	11%
N#C/C(=C/c1cccc(O)c1)C(=O)c1c[nH]c2cc(F)ccc12	.	.	16µM*	.	.	.
COc1ccc2c(=O)c(-c3ccccc3)coc2c1C	.	.	32µM*	.	.	.
CCc1c(C)sc(NC(=S)Nc2nc(C)cc(C)n2)c1C(=O)OC	-9%	7	22µM*	-4%	0	-7%
O=C(Nc1ccc(-c2nc3cc(Cl)ccc3o2)cc1)c1cc(Br)ccc1Cl	0%	-8	3%	4%	1	0%
COc1ccc(C(=O)/C=C/Nc2ccc([N+](=O)[O-])cc2C)cc1OC	?	3	-3%	-3%	6	-6%
COCCNc1ccnc(-c2c(C)noc2C)n1	.	.	?	18%	.	.
COc1ccc(C(=O)NCc2nnc(SCC(=O)NC3CCCCC3)n2C)cc1	2%	10	40µM*	13%	-1	0%
CC[Si](C)(CC)COC(=O)CCC[N+](C)(C)C	.	.	28µM*	.	.	.
CCOC(=O)c1sc(NC(=O)c2cccc(S(=O)(=O)N3CCN(C)CC3)c2)cc1C	0%	3	45µM*	1%	1	-3%
CC1CCC(C(C)C)C2=C1C(C#N)(C#N)C(C#N)(C#N)C(c1ccccc1)N2 (stereo not drawn)	-24%	4	40µM*	-10%	0	-4%

Source: PubChem (National Center for Advancing Translational Sciences (NCATS))
